Source: PubChem BioAssay (National Center for Advancing Translational Sciences (NCATS))
G9a inh = blocks human histone lysine methyltransferase G9a; G9a H3K9 monomethylation, AlphaScreen, 2 h; Potency, µM (series often up to 102 µM), for inactives: top-dose activity, negative = inhibition, most hits filed as inhibitors; hit rate 8.8% among 350,000; AID 504332; further: on the % scale 0 is the no-effect control and ±100 the full control effect; nearly all actives have a fitted effect of over 75% in size
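Chemiluminescent proximity detection of H3K9 monomethylation, read after 10 min bead incubation in the dark. Reaction: 20 nM G9a, 500 nM biotin-H3K9 peptide, 20 uM SAM cofactor, 2 h, room temperature, following 15 min enzyme-compound preincubation.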
HP1b binding inh = inhibitors of HP1-beta chromodomain binding to methylated histone tails; AlphaScreen HP1-beta / biotin-H3K9me3 peptide binding; P83916; AID 540317; hit rate 0.56% among 390,000; Potency, µM (top dose mostly 114 µM), inactives show at the top dose activity change, negative = inhibition, actives largely listed as inhibitors; further: nearly all actives have a fitted effect of over 70% in size
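Compound inhibition of the preformed complex between 50 nM HP1-beta and 50 nM biotinylated H3K9me3 peptide was read by AlphaScreen. Buffer was PBS pH 7.4 with 0.01% Tween-20. Incubations ran 30 min at room temperature, with 10 ug/mL donor/acceptor beads.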
BAZ2B inh = BAZ2B (human) inhibition; AlphaScreen BAZ2B-H3K14Ac peptide displacement; hit rate 4.4% among 360,000; Potency, µM (series often up to 114 µM), without a hit: at the highest dose activity change, negative = inhibition, hits mostly inhibitors; further: on the % scale 0 is the no-effect control and ±100 the full control effect; nearly all actives have a fitted effect of over 60% in size
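Compounds, titrated to a top concentration of 110 uM, were incubated 30 min at room temperature with preformed BAZ2B/acetyl-K14 H3 peptide complex (50 nM each). Proximity signal was measured by AlphaScreen after 20 min with beads.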
L3MBTL1 inh = inhibitors of human L3MBTL1; Potency, µM (top dose mostly 57.1 µM), inactives show top-dose activity, negative = inhibition, actives largely listed as inhibitors; hit rate 0.66% among 230,000; AID 485360; AlphaScreen L3MBTL1–H3K9me1 peptide binding; Q9Y468; further: on the % scale 0 is the no-effect control and ±100 the full control effect; nearly all actives have a fitted effect of over 60% in size
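Displacement of a biotinylated histone H3(1-15) peptide monomethylated at Lys9 (75 nM) from L3MBTL1 (50 nM) was measured by AlphaScreen after a 30 min room-temperature compound incubation; cefsulodin titration served as intraplate control.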
JMJD2A Tudor inh = inhibitors of human JMJD2A Tudor domain; AlphaScreen JMJD2A-Tudor / H3K4me3 peptide binding; hit rate 4.4% among 390,000; Potency, µM (top dose mostly 114 µM), for the others: at the highest dose activity change, negative = inhibition, most hits filed as inhibitors; O75164; further: on the % scale 0 is the no-effect control and ±100 the full control effect; nearly all actives have a fitted effect of over 50% in size
Target sequence (O75164 whole entry, looked up, the tested form may be a part): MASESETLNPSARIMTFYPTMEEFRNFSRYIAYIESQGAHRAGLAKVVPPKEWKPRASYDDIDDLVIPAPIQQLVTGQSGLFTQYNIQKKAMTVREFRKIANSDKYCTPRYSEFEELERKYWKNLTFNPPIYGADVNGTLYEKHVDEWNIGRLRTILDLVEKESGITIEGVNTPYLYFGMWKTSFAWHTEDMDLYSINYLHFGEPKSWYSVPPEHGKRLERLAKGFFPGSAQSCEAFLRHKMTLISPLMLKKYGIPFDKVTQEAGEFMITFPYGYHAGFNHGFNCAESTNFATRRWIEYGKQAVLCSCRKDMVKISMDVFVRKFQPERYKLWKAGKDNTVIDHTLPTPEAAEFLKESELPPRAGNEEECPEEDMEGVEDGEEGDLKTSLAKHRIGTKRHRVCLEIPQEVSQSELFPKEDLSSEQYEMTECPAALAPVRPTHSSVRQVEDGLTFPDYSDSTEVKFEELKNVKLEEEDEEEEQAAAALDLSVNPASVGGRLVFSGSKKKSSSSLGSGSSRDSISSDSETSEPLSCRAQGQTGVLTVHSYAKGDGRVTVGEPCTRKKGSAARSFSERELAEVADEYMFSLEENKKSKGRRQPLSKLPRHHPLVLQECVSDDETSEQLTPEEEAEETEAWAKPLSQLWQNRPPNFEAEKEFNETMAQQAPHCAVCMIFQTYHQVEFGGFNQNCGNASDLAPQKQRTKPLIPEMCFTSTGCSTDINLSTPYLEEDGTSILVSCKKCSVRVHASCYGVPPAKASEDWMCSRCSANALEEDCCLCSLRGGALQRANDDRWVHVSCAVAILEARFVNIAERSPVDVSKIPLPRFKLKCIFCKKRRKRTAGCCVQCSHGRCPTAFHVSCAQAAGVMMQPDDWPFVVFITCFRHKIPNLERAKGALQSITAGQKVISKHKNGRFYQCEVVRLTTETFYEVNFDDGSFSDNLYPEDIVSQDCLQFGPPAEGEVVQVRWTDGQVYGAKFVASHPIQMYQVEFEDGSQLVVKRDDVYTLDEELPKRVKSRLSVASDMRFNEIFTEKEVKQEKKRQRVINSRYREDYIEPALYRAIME
Active calls of the source: *; [ ] = another dose, or the depositor's remark. Only some compounds are listed: those with a hit (about 11% of all), similar ones and a draw of the others. The call rests on the fitted dose curve; in most records, active means well fitted inhibition curve with a large enough effect; inconclusive means small, poorly fitted or top-dose-only effect; inactive means no such curve, though single readings can be large or run the other way. Potency means the concentration at half of the fitted maximal effect.

How did COc1cccc(NC(=O)Cn2c(CCC(=O)O)ccc2-c2ccc(Cl)cc2)c1 do in these assays?
HP1b binding inh: -13.0%; BAZ2B inh: 44.7µM*; L3MBTL1 inh: -19.3%; JMJD2A Tudor inh: -22.0%

What do the screens show for `CCN1CCN(Cc2c(O)ccc3c(C)c(-c4ccc(OC)cc4)c(=O)oc23)CC1`?
G9a inh: 52.3%[59 µM]; HP1b binding inh: 21.9%[57 µM]; BAZ2B inh: 18.2%; JMJD2A Tudor inh: -15.9%

Results for COc1ccc(CCNCC(=O)N2C(C)CCCC2C)cc1OC (configuration not stated) ?
G9a inh: -10.1%; HP1b binding inh: inconclusive; BAZ2B inh: 79.4µM*; L3MBTL1 inh: 3.4%; JMJD2A Tudor inh: 0.794µM*

Results for O=[N+]([O-])c1ccccc1/C=C\C=N\N1CCN(c2ccccc2)CC1 ?
G9a inh: 11.2µM*; HP1b binding inh: inconclusive; BAZ2B inh: 3.98µM*; L3MBTL1 inh: inconclusive; JMJD2A Tudor inh: 10µM*

Results for Cc1cc(=O)oc2c(C(=O)/C=C\c3cccs3)c(O)ccc12 ?
G9a inh: 44.7µM*; HP1b binding inh: -23.8%; BAZ2B inh: inconclusive; L3MBTL1 inh: -5.0%; JMJD2A Tudor inh: inconclusive

How did Cc1cc(NC(=O)c2cccn2-c2nnc(N3CCCCC3)s2)ccc1Br do in these assays?
G9a inh: -24.1%[59 µM]; HP1b binding inh: 8.1%; BAZ2B inh: 70.8µM*; JMJD2A Tudor inh: inconclusive

Results for CCOC(=O)N1C(COCc2ccccc2)C=CCS1(=O)=O (configuration not stated) ?
HP1b binding inh: 27.4%; JMJD2A Tudor inh: -1.4%

Results for O=S(=O)(Nc1ccc(O)c(Sc2nc3ccccc3s2)c1)c1cc(Cl)ccc1Cl ?
G9a inh: 11.2µM*; HP1b binding inh: -2.1%; BAZ2B inh: inconclusive; JMJD2A Tudor inh: inconclusive

What do the screens show for `O=C(Nc1ccc(N2CCC(N3CCCCC3)CC2)c(C(=O)O)c1)c1ccccc1`?
G9a inh: -10.8%[59 µM]; HP1b binding inh: -7.7%; BAZ2B inh: inconclusive; JMJD2A Tudor inh: -30.7%

What do the screens show for `O=C(CC1C(=O)NCCN1Cc1ccccc1)NCCCOc1cccnc1` (configuration not stated)?
G9a inh: 50.1µM*; HP1b binding inh: 22.5%; BAZ2B inh: -8.9%; JMJD2A Tudor inh: -17.7%

How did CCN(Cc1ccccc1)c1ccc(Br)cn1 do in these assays?
JMJD2A Tudor inh: 88.4%

What do the screens show for `CCn1nc(CC(C)C)cc1C(=O)N1CCCC(Nc2ccc(F)cc2)C1` (configuration not stated)?
G9a inh: 9.3%[0.501 µM]; HP1b binding inh: 11.4%; BAZ2B inh: -18.1%; JMJD2A Tudor inh: -14.0%

How did Cc1oc2ccc(O)c(CN3CCN(C)CC3)c2c1C(=O)Nc1ccc(C(C)C)cc1 do in these assays?
G9a inh: 6.1%[59 µM]; HP1b binding inh: 44.3%; BAZ2B inh: -14.7%; JMJD2A Tudor inh: -17.7%

Results for COc1cc(C2C(C(=O)c3ccc(C)o3)=C(O)C(=O)N2c2cc(C)on2)ccc1OCc1ccccc1 (configuration not stated) ?
G9a inh: 44.7µM*; HP1b binding inh: 22.6%; BAZ2B inh: -1.3%; JMJD2A Tudor inh: 3.9%

What do the screens show for `NS(=O)(=O)c1ccc(-c2c(-c3ccccc3)sc3ccccc23)cc1`?
G9a inh: -3.1%[0.501 µM]; HP1b binding inh: 12.5%; BAZ2B inh: 56.2µM*; L3MBTL1 inh: inconclusive; JMJD2A Tudor inh: 79.4µM*

Results for COc1cc(OC)c(OC)cc1CNCc1ccco1 ?
G9a inh: 28.2µM*; HP1b binding inh: inconclusive; BAZ2B inh: inconclusive; JMJD2A Tudor inh: 2.82µM*

Results for COc1ccccc1CNC(=O)c1c[nH]c2ccc(S(=O)(=O)Nc3cc(C)cc(C)c3)cc2c1=O ?
G9a inh: -40.0%[59 µM]; HP1b binding inh: 10.2%; BAZ2B inh: -12.1%; JMJD2A Tudor inh: -17.9%

How did COc1ccccc1CNCCS(=O)(=O)NCc1ccccc1OC do in these assays?
HP1b binding inh: 43.2%; JMJD2A Tudor inh: -10.1%
